Screens as filed in PubChem.
ELG1 repair inh = blocks ELG1-dependent DNA repair in HEK293T cells. actives 2.3% (n = 330,000). HEK293T ELG1-luciferase reporter, luminescence, 16 h; DNA damage induced by 5-fluorouridine. Potency, µM (doses to about 46.1 µM), for inactives: at the top dose activity change, negative = inhibition, usual class: inhibitors; also: potency is read from the fitted curve at half-maximal effect; nearly all actives have a fitted effect of over 55% in size
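HEK293T cells expressing luciferase-tagged ELG1 (2,000/well) received 5-Fluorouridine plus compound or DMSO for 16 hr at 37 °C. Luciferase was read by ONE-Glo luminescence after 30 min at room temperature.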
DT40 TDP1 no CPT = qHTS for Inhibitors of human tyrosyl-DNA phosphodiesterase 1 (TDP1): qHTS in cells in absence of CPT; DT40 Tdp1-/- hTDP1 cells, no CPT, ATP luminescence, 48 h; Potency, µM (top dose mostly 46.2 µM), for the others: top-dose activity change, negative = growth inhibition, usual class: inhibitors; actives 15% (n = 420,000); also: potency is read from the fitted curve at half-maximal effect; nearly all actives have a fitted effect of over 55% in size
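Stably hTDP1-transfected Tdp1-null chicken DT40 cells were treated with library compounds minus camptothecin and grown for at least 48 hr at 37 °C, after which cellular ATP was quantified by luminescence.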
IL1B secr inh = inhibitors of inflammasome signaling (IL-1 beta secretion); THP-1 LPS/ATP IL-1B secretion, AlphaLISA, 16 h; active compounds read low; activity change, % at 57.5 µM; actives 4.7% (n = 360,000); AID 743279; in the data active = activity change below about -50%; inconclusive = mostly about -30% to -49%
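THP-1 cells pretreated 1 hr with compounds (up to 57.5 uM final), then stimulated with LPS (250 ng/mL final) plus ATP (1.25 mM final); secreted IL-1B measured by AlphaLISA after 16 hr, decreased signal indicating inhibition.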
HT1080-NT tox = kills 2HG-producing HT-1080-NT fibrosarcoma cells; HT-1080-NT fibrosarcoma viability, CellTiter-Glo ATP luminescence, 48 h; Potency, µM (doses to about 46.1 µM), inactives show at the top dose activity, negative = less viability, most hits filed as cytotoxic; actives 1.6% (n = 360,000);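 also: NT is the 2HG producing partner of a matched IDH1 knockdown line; potency is read from the fitted curve at half-maximal effect; 0% = DMSO-treated cells and -100% = media-only wells without cells; nearly all actives have a fitted effect of over 55% in size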
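A 48-hour cytotoxicity screen used HT-1080-NT cells plated 2 hours before compound delivery. ATP-based CellTiter-Glo luminescence measured viability, normalized to DMSO and no-cell controls.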
HT1080 IDH1KD tx = kills HT-1080 cells with IDH1 knockdown; actives 2% (n = 360,000); AID 686971; Potency, µM (series often up to 46.1 µM), inactives show at the top dose activity, negative = toxicity, actives largely listed as cytotoxic; HT-1080 IDH1 knockdown viability, ATP luminescence, 48 h;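 also: potency is read from the fitted curve at half-maximal effect; 0% = DMSO wells and -100% = cell-free medium wells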
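Using the IDH1-knockdown HT-1080 line run in the same batch and compound series as the NT line, viability after 48 h at 37 °C was determined by CellTiter-Glo luminescence and expressed as % activity.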
DT40 TDP1 CPT = growth inhibition of DT40 Tdp1-/-;hTDP1 cells with camptothecin (screen for TDP1 inhibitors). chicken DT40 Tdp1-/-;hTDP1 cells + 20 nM CPT, ATP luminescence, 48 h. Potency, µM (titrated, usually from 46.2 µM), inactives show top-dose activity change, negative = growth inhibition, most hits filed as inhibitors. actives 12% (n = 420,000); also: potency is read from the fitted curve at half-maximal effect; nearly all actives have a fitted effect of over 55% in size
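Cell growth measured by CellTiter-Glo luminescence after a minimum 48 h, 37 C compound exposure with 20 nM CPT in Tdp1-knockout DT40 cells stably expressing hTDP1, seeded 400/well; qHTS titration format.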
* marks the source's active call; other numbers are inactive results; ? = inconclusive; · = no result shown; ! = not confirmed by another sample. Sampled rows, rich in hits. Any-hit rate of the full collection: about 19%. Unless noted, calls follow the shape of the dose curve; as a rule, active = well fitted curve in the direction sought with a large enough effect; inconclusive = small, poorly fitted or top-dose-only effect, or another doubt; inactive = no such curve, though single readings can be large; an effect the other way counts as inactive or inconclusive. Unless noted, % is scaled to controls: 0 for no effect and ±100 for the full control effect.

SMILES	ELG1 repair inh	DT40 TDP1 no CPT	IL1B secr inh	HT1080-NT tox	HT1080 IDH1KD tx	DT40 TDP1 CPT
COc1ccccc1N1CCN(C2=NS(=O)(=O)c3ccccc32)CC1	4.9%	?	19.5	2.0%	-2.6%	-25.8%
CCN(c1ccc(OC)cc1)S(=O)(=O)c1nnc(NC(=O)c2ccccc2Cl)s1	2.0%	16.4µM*!	-17.5	-4.2%	-25.0%	?
O=C1c2[nH]c3ccccc3c2CC1N1C(=O)c2ccccc2C1=O (stereo not drawn)	·	?	-7.2	15.8%	18.2%	-13.8%
CCOC(=O)Oc1ccc2c(=O)c(Oc3cc(C)cc(C)c3)coc2c1	-3.8%	-18.3%	34.1	-7.4%	-27.4%	-21.0%
CCOc1ccc(NC(=O)Cn2c(=O)n(CC3CCC(C(=O)NCCc4ccccc4)CC3)c(=O)c3ccccc32)cc1 (stereo not drawn)	·	3.8%	·	·	·	5.4%
O=C(O)CCN1C(=O)c2ccc(NC(=O)COc3ccccc3)cc2C1=O	20.1%	4.7%	0.9	-0.6%	5.4%	-0.1%
CCOC(=O)c1c(C)oc2nc(C)nc(NCC3CCN(Cc4cccc(C)c4)CC3)c12	·	-11.0%	·	·	·	2.6%
O=C1CCCc2ccccc2N1Cc1ccccc1	3.3%	11.6µM*	24.1	10.8%	8.1%	13µM*
CC(C)CNS(=O)(=O)c1ccc(CCC(=O)NCCC2=CCCCC2)cc1	-16.7%	23.1µM*	-9.6	-6.3%	-5.5%	?
CCOC(=O)C(Cc1ccc(NC(=O)/C(=C\c2ccccc2)NC(=O)c2ccccc2)cc1)N1C(=O)c2ccccc2C1=O (stereo not drawn)	1.8%	8.2µM*	23.6	0.6%	5.4%	10.3µM*
COC(=O)Cn1cnc2sc(C)c(S(=O)(=O)N3CCN(c4ccccc4OC)CC3)c2c1=O	?	2.6%	-4.5	10.3%	10.4%	-12.1%
CN1CCN(NC(=O)COc2cccc(C(F)(F)F)c2)CC1	13.6%	14.1%	-14.7	-1.6%	-3.9%	-7.1%
S=C1SCN(Cc2cccs2)CN1Cc1cccs1	·	23.1µM*	0.0	-6.1%	-8.6%	?
COc1ccc(OC)c(NC(=O)c2c(NCc3ccc(N(C)C)cc3)sc3c2CCCC3)c1	·	?	·	·	·	20.6µM*
O=c1cc(OCc2ccccc2)cc[nH]1	20.1%	8.1%	-65.7*	13.1%	8.3%	2.1%
COc1cc(CCC(=O)OCC(=O)Nc2ccc(F)cc2F)cc(OC)c1OC	-28.0%	0.3%	11.8	1.8%	18.7%	-5.0%
COc1ccc(/C=N/NC(=O)c2cc(-c3ccc(C)cc3C)nc3ccccc23)cc1COC(C)=O	1.0%	1.46µM*	0.0	-3.9%	-15.7%	?
COc1ccc(OC)c2nc(-c3ccc4c(c3)OCO4)ccc12	?	-30.7%	1.4	-5.5%	-17.1%	-0.8%
CCSc1nc(-c2cccs2)nc2ccccc12	-14.8%	18.4µM*	5.9	-14.3%	-14.6%	14.6µM*
COc1ccc(N2C(N)=NC(N)=NC23CCCC3)cc1	-3.3%	1.46µM*	3.2	4.6%	1.8%	?
O=C(CCS(=O)(=O)c1ccc(Cl)cc1)N1CCN(c2ccc(F)cc2)CC1	-11.3%	18.4µM*	-20.9	-2.7%	-2.1%	14.6µM*
Cc1cc(C)cc(NC(=O)CSc2nncn3c2cc2occc23)c1	·	?	·	·	·	-25.2%
CCN(C(=O)c1cnc2ccc(C)cn2c1=O)c1ccccc1	·	-13.3%	·	·	·	-6.4%
COc1ccc(NC(=O)CSc2ccc3nnc(-c4cccnc4)n3n2)cc1OC	10.3%	0.4%	-30.0	21.8%	2.6%	-3.3%
COc1ccccc1CNC(=O)C1=CCN(S(=O)(=O)c2ccc(C)cc2)CC1	-23.9%	?	-28.6	4.4%	-6.1%	-23.2%
SMILES	ELG1 repair inh	DT40 TDP1 no CPT	IL1B secr inh	HT1080-NT tox	HT1080 IDH1KD tx	DT40 TDP1 CPT
Cc1cccc(/C=C2\CCC(=C3SCCCS3)C2=O)c1	?	14.6µM*	-2.9	-1.6%	-1.8%	?
COc1ccc2nc(NC(=O)c3cc(C)oc3C)sc2c1	?	?	-10.5	-17.5%	-21.4%	?
COC(=O)c1ccccc1NC(=O)CCCn1c(=O)c2cccn2c2cccnc21	·	-21.1%	·	·	·	-19.1%
Cc1cccc(NC(=S)NCc2ccc3c(c2)cc(C)n3C)c1C	25.9µM*	14.6µM*	-4.0	-1.9%	-9.4%	11.6µM*
Cc1sc2ncnc(N3CCC(C(=O)Nc4ccc(C#N)cc4)CC3)c2c1C	?	?	-2.3	-0.1%	-1.5%	?
CC(C)NC(=O)CCCN1C(=O)c2ccccc2Sc2ncccc21	20.5%	5.7%	-5.5	-0.4%	13.4%	-5.7%
Cc1cccc(C(=O)Nc2c(C(=O)NCc3ccc(Cl)cc3)sc3nc(C)cc(C)c23)c1	·	25.9µM*	·	·	·	16.4µM*
CC(C(=O)Nc1ccc(S(=O)(=O)N2CCCC2)cc1)N1CCN(c2ccccc2O)CC1 (stereo not drawn)	?	23.1µM*	-2.2	-10.7%	0.0%	?
Cc1ccc2nc(N3CCC(C(=O)N4CCN(c5cccc(Cl)c5)CC4)CC3)[nH]c2c1	·	8.2µM*	·	·	·	13µM*
O=C(Nc1ccc(Cn2cccn2)cc1)c1ccc(COc2ccccc2Br)cc1	-19.8%	14.6µM*	-60.1*	?	?	13µM*
Cc1ccc(-n2c(C)cc(C(=O)COC(=O)C3=NNC(=O)CC3)c2C)cc1	17.5%	?	4.5	-7.3%	-6.6%	16.4µM*
CC(C)CN(c1ccccc1)S(=O)(=O)c1nnc(NC(=O)C2CCCCC2)s1	·	?	·	·	·	5.17µM*
CS(=O)(=O)Nc1ccc(C(=O)Nc2cccc([N+](=O)[O-])c2)cc1	0.2%	-12.0%	-0.7	-1.2%	10.7%	-6.9%
N#C/C(=C(/O)COC(=O)CCc1ccc(S(=O)(=O)N2CCOCC2)cc1)c1nc2ccccc2[nH]1	-8.9%	13µM*	43.7	10.5%	4.2%	16.4µM*
COc1cn(CC(=O)Nc2cc(C)ccc2C)c(CN2CCCCC2)cc1=O	·	-6.3%	·	·	·	0.0%
CN(C)CCNC(=O)c1csc(Nc2cccc3ccccc23)n1	-1.4%	?	-60.7*	?	?	-50.4%
CCOC(=O)c1c(NC(=O)COC(=O)CCOc2ccccc2C)sc(C(=O)NC)c1C	?	?	-2.5	-2.7%	-3.1%	23.1µM*
